# In the supplement of paper PMC8047044:
# Counter-ions that a name gives are not always drawn.
# What was measured:
# Neuro-2a [1] = test: neurite formation score, plate-normalized to DMSO control mean 5.04 (score (0-8 scale)); higher = more or longer neurites; conditions: 1 µM
# Method: (§1)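 Neuro-2a mouse neuroblastoma cells in PLL-coated 96-well plates were pre-treated for 1 h in DMEM(+) with each kinase inhibitor at 1 µM, then switched to serum-free DMEM(-) with inhibitor to induce neurite outgrowth and fixed about 2-3 h later. Three blinded observers scored neurite formation from 0 (no neurites) to 8 (long neurites on almost all cells).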
# Neuro-2a [2] = test: as above; conditions: 0.1 µM
# Method: as §1, with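 “at 0.1” for “at 1”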
smiles,measurement,setting,value
COC(=O)Nc1nc2cc(C(=O)c3cccs3)ccc2[nH]1 [Nocodazole],neurite formation score,Neuro-2a [1],1.29
same,neurite formation score,Neuro-2a [2],1.58
Nc1nc(N)c(N=O)c(OCC2CCCCC2)n1,neurite formation score,Neuro-2a [1],4.57
same,neurite formation score,Neuro-2a [2],4.71
Clc1ccc(C2(c3ccc(-c4cn[nH]c4)cc3)CCNCC2)cc1,neurite formation score,Neuro-2a [1],5.24
same,neurite formation score,Neuro-2a [2],4.54
O=C(Nc1ccc(OC(F)(F)F)cc1)c1sccc1NCc1ccnc2ccccc12,neurite formation score,Neuro-2a [1],3.91
same,neurite formation score,Neuro-2a [2],3.38
Cn1cc(C2=C(c3cn(CCCSC(=N)N)c4ccccc34)C(=O)NC2=O)c2ccccc21 [Ro 31-8220 Mesylate],neurite formation score,Neuro-2a [1],4.54
same,neurite formation score,Neuro-2a [2],3.08
CO[C@H]1C[C@@H]2CC[C@@H](C)[C@@](O)(O2)C(=O)C(=O)N2CCCC[C@H]2C(=O)O[C@H]([C@H](C)C[C@@H]2CC[C@@H](OCCO)[C@H](OC)C2)CC(=O)[C@H](C)/C=C(\C)[C@@H](O)[C@@H](OC)C(=O)[C@H](C)C[C@H](C)/C=C/C=C/C=C/1C [Everolimus (RAD001)],neurite formation score,Neuro-2a [1],4.57
same,neurite formation score,Neuro-2a [2],5.54
CCNC(=O)Nc1ccc(-c2nc3c(c(N4CCOC[C@@H]4C)n2)CCN(C2COC2)C3)cc1,neurite formation score,Neuro-2a [1],4.24
same,neurite formation score,Neuro-2a [2],3.71
C=CC(=O)Nc1ccc(CN2C(=O)N(c3cc(OC)cc(OC)c3)Cc3cnc(Nc4ccc(N5CCN(C)CC5)cc4)nc32)cc1,neurite formation score,Neuro-2a [1],4.63
same,neurite formation score,Neuro-2a [2],4.25
"CCCCCCCCCCCC(=O)OCC(CO)OC(=O)CCCCCCCCCCC (configuration not stated) [1,2-Dilauroyl-sn-glycerol]",neurite formation score,Neuro-2a [1],4.54
same,neurite formation score,Neuro-2a [2],5.08
Cc1cc(Nc2nc(N[C@@H](C)c3ncc(F)cn3)ncc2Cl)[nH]n1,neurite formation score,Neuro-2a [1],3.8
same,neurite formation score,Neuro-2a [2],3.09
COc1cc(OC)c(/C=C/S(=O)(=O)Cc2ccc(OC)c(NCC(=O)O)c2)c(OC)c1,neurite formation score,Neuro-2a [1],0.908
same,neurite formation score,Neuro-2a [2],3.04
